The results in this text go back to PubChem BioAssay AID1445 (SRMLSC, 2008).

Molecules are shown by their SMILES. Screen size: about 220,000 compounds; about 910 (0.41%) were called active.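 Rule for the calls: active = primary inhibition above the hit cutoff, then over 50% inhibition at one or more dose response concentrations (cut at about 23% in these data, passing the limit was not always enough); inconclusive = conflicting primary data, or primary hits not chosen for dose response; inactive = low primary inhibition, or under 50% at every dose.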 What follows is part of a selection rich in actives, with near analogues and random picks from the rest. Entries with a potency or affinity are not part of this list.

Usually inhibition stands for the drop in the measured response relative to a control, in per cent.

The test deals with Aminopeptidase N (Plasmodium falciparum (isolate 3D7)) (UniProt O96935). Briefly: P. falciparum M1AAP inhibitors, biochemical, fluorogenic H-Leu-NHMec substrate, 1536-well (AID 1445).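 Note: plate controls were DMSO full reaction for no effect and no enzyme background for full effect.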 As to conditions: recombinant M1AAP, H-Leu-NHMec fluorogenic kinetic assay; at 30 µM, hits give high values unless noted.
Sequence of Aminopeptidase N (Plasmodium falciparum (isolate 3D7)) (O96935 whole entry, looked up): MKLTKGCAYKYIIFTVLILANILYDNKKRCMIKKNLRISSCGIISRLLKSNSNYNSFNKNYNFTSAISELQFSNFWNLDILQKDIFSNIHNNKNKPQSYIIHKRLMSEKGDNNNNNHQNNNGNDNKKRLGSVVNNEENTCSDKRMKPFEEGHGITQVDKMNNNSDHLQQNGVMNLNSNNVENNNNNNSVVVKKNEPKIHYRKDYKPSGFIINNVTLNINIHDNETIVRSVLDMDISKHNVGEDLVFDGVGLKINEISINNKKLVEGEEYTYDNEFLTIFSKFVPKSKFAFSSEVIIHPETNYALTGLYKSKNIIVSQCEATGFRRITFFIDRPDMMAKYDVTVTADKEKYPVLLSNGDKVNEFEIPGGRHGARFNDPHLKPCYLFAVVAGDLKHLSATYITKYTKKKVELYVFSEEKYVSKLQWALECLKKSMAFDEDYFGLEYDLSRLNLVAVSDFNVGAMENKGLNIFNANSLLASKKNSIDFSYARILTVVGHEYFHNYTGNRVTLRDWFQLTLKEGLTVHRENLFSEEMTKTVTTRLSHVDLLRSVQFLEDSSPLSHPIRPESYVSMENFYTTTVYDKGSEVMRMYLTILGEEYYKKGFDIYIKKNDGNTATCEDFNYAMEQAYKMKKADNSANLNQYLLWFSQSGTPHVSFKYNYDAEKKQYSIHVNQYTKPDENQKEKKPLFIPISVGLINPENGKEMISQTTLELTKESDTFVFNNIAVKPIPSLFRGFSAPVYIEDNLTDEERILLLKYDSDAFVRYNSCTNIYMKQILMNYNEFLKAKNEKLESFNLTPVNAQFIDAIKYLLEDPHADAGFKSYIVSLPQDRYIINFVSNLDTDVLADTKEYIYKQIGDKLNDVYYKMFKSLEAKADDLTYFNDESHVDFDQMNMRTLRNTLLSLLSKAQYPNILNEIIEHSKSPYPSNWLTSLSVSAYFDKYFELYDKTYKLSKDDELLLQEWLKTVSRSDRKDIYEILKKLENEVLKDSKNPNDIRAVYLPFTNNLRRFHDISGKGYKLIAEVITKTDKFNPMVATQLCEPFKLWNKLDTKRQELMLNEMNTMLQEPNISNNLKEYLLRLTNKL
For `Cc1cc(C)c(/C=C(\C#N)S(=O)(=O)c2ccccc2)[nH]1`, the inhibition is -6.03% (inactive).
Regarding `CCOc1ccc(N2C(=O)C(=O)/C(=C(/O)c3ccccc3)C2c2ccccc2[N+](=O)[O-])cc1` (stereo not given), the inhibition was 5.86% (inactive).
The figure for `CC(C)Oc1ccc2c3c(c(=O)oc2c1)CCC3` is 3.02% (inactive); for `CC(C)c1ccc(S(=O)(=O)N2CCN(C(=O)c3ccco3)CC2)cc1` it is 0.71% (inactive); for `CNc1oc(-c2cccs2)nc1C#N` it is 13% (inactive).
As for `Cc1cccc(-c2cc3nc4c(c(NCc5ccco5)n3n2)CCCC4)c1`, the inhibition was -3.49% (inactive).
As for `O=c1oc2c(CN3CCCCC3)c(O)ccc2c2c1CCCCC2`, the inhibition was 42.2% (active).
For the compound `CC(C)(C)n1nnnc1C(c1cccs1)N1CCN(Cc2ccc3c(c2)OCO3)CC1` (stereo not given), the inhibition was 3.23% (inactive).
For the compound `CO/N=C/C(=N\Nc1ccc(OC)cc1)C(=O)c1ccc(OC)cc1`, the inhibition was 12% (inactive).
Under `O=C(NC1CCCC1)C(c1ccccc1F)N(C(=O)c1ccco1)C1CCCC1` (stereo not given) stands 25% (active).
Under `Cc1ccc(-c2nc(SCC(=O)NCCN3C(=O)CSC3=O)[nH]c2-c2ccc(C)cc2)cc1` stands -5.28% (inactive); under `COc1ccc(Nc2cc(Cl)nc(N)n2)cc1`, 4.08% (inactive); under `Cc1ccc(/C=N/NC(=O)C(c2ccncc2)N2CCOCC2)cc1` (stereo not given), 2.18% (inactive).
The figure for `CCC(c1nnnn1Cc1ccco1)N1CCC(C(N)=O)CC1` (stereo not given) is 10.1% (inactive).
Consider `CCC(=O)Nc1ccc(S(=O)(=O)Nc2cc(C)on2)cc1`, for which the inhibition is -4.75% (inactive).
The figure for `O=C(CSc1nnnn1-c1cccc2ccccc12)NC(C(=O)O)(c1ccccc1)c1ccccc1` is 23.1% (inactive).
The figure for `O=C1NC(=S)N/C1=C\c1cccc([N+](=O)[O-])c1` is -1.35% (inactive); for `O=C(CSc1nnc(Cc2ccccc2)n1C1CCCCC1)N1CCOCC1` it is 4.89% (inactive); for `CC(=O)Nc1ccc2nc(SCC(=O)N3CCOCC3)sc2c1` it is 2.3% (inactive).
The figure for `Cc1ccccc1NC(=O)c1ccc(S(=O)(=O)N(C)C)cc1` is 0.67% (inactive).
Turning to `CCN(Cc1ccncc1)C(=O)CCc1nnc(CCc2ccccc2OC)o1`, the inhibition is -2.71% (inactive).
Turning to `O=C(COC(=O)CCOc1ccccc1)NCc1ccco1`, the inhibition is 12.3% (inactive).
Under `CCOc1ccc(/C=C2\SC(=S)NC2=O)cc1OC` stands 17.4% (inactive); under `O=C(NCc1cccs1)C1CCN(S(=O)(=O)c2cccc3cccnc23)CC1`, 45.9% (active).
Under `CCOc1ccc(NC(=NCc2ccc3c(c2)OCO3)SC2CC(=O)N(c3ccc(C(=O)O)cc3)C2=O)cc1` (stereo not given) stands 1.35% (inactive).
Under `O=C(Nn1c(Cc2cccs2)nc2ccccc2c1=O)c1ccc(F)c(F)c1` stands 8.58% (inactive).
Consider `COc1cc(/C=C2\SC(c3ccc(C)cc3)=NC2=O)cc(OC)c1O`, for which the inhibition was 19.7% (inactive).
As to `CCCn1nc2cc(C(=O)NC3CCc4ccccc43)ccc2c1OCC` (stereo not given), the inhibition was 4.98% (inactive).
Under `CCCS(=O)(=O)N1CCN(C(=O)c2ccco2)CC1` stands 12.4% (inactive); under `COc1ccc(N=C2SC(CC(=O)Nc3ccc(F)cc3)C(=O)N2Cc2ccco2)cc1` (stereo not given), 5.55% (inactive).
Under `CCC(O)(CC)C(=O)N/N=C/c1cc(Br)cc(Br)c1O` stands 30.1% (inactive).
Take `Cc1ccc(S(=O)(=O)Nc2nc3ccccc3nc2NCc2ccco2)cc1C`: the inhibition was 25.4% (active).
The figure for `Cc1ccc(C(=O)NCCN2CCNC2=O)cc1` is -8.25% (inactive).
Consider `CC(C)N(Cc1nc(-c2ccccc2)no1)C(=O)C(Cl)(Cl)Cl`, for which the inhibition was 1.11% (inactive).
As for `COc1cc(/C=C(\C#N)c2nc3ccccc3[nH]2)cc(OC)c1O`, the inhibition was 20.3% (inactive).
In the case of `O=[N+]([O-])c1cc2oc3c(c2c(C=NCc2ccccc2)c1O)CCCC3`, the inhibition was -0.25% (inactive).
Under `COc1ccc(S(=O)(=O)Nc2ccc(O)c(Sc3ncn[nH]3)c2)cc1` stands 18% (inactive); under `CCOc1ccc(/C=C2\SC(=S)N(C(C(=O)O)c3ccccc3)C2=O)cc1OC` (stereo not given), 14.7% (inactive).
Take `COc1cc(/C=C2\SC(c3ccc(C)cc3)=NC2=O)ccc1O`: the inhibition is 9.74% (inactive).
Under `O=S(=O)(Nc1nc2ccccc2nc1Nc1ccc2c(c1)OCCO2)c1cccs1` stands 47.2% (active); under `COc1cc(/C=C2/C(=N)N3C=CSC3=NC2=O)ccc1OCCCOc1cc(C)ccc1C`, -5.49% (inactive).
The figure for `Cc1ccc(S(=O)(=O)N(C)C)cc1NC(=O)c1sccc1Cl` is 0.57% (inactive); for `Cc1cccc(C)c1NC(=O)C1C2C=CC(C2)C1C(=O)NCc1ccccn1` (stereo not given) it is 15.1% (inactive); for `O=C(CCN1CCOCC1)NNC(=O)/C(=C/c1ccccc1)NC(=O)c1ccccc1` it is 5.04% (inactive).
As to `O=C(/C=C/c1cccc(Br)c1)N1CCN(c2ccccn2)CC1`, the inhibition is 12.4% (inactive).
The figure for `Oc1ccc(Cl)cc1N=Cc1sc2ccccc2c1Cl` is 21% (inactive); for `N#CCCN(CCC#N)C(=O)c1ccc(Cl)cc1` it is 0.66% (inactive).
On to `N/C(Cc1nc(-c2ccc(Br)cc2)cs1)=N\O`, for which the inhibition is 1.76% (inactive).
The figure for `CCN(CC)S(=O)(=O)c1ccc(-c2nnc(SCC(=O)N3CCOCC3)o2)cc1` is -1.63% (inactive); for `COc1ccc(Br)cc1/C=N/NC(=O)C(c1ccncc1)N1CCOCC1` (stereo not given) it is -2.26% (inactive).
The figure for `O=C(NNC(=S)Nc1ccc(F)cc1)C1[C@H]2CCCC[C@@H]12` (stereo not given in full) is -16.1% (inactive).
The figure for `CC1CCCCN1C(=S)NC(=O)c1cccs1` (stereo not given) is 13.7% (inactive).
Regarding `CC(=NCc1cccnc1)C1=C(O)c2ccccc2C1=O`, the inhibition was 4.58% (inactive).
The figure for `CC(C)(C)NS(=O)(=O)c1ccc(CCC(=O)NCc2ccc3c(c2)OCO3)cc1` is 18.7% (inactive).
The figure for `Cc1ccc(-c2nc(N=Nc3ccc(O)cc3)n[nH]2)cc1` is 15.9% (inactive); for `Cc1ccc(C(=O)Nc2ccc3c(c2)CCC3)o1` it is 6.8% (inactive).
As to `Nc1ccc2nc(-c3ccccc3)[nH]c2c1`, the inhibition was 1.94% (inactive).
For `CC(C)N(C)C1CCN(C(=O)Nc2ccc(Cl)c(Cl)c2)CC1`, the inhibition was 6.97% (inactive).
Under `COCC1CCN(Cc2cn(-c3ccccc3F)nc2-c2cc(C)sc2C)CC1` stands 0.56% (inactive); under `O=C(NCc1cccs1)C1CCN(c2ccc(S(=O)(=O)N3CCOCC3)cc2Cl)CC1`, -0.57% (inactive).
Consider `Cc1onc(-c2ccccc2Cl)c1C(=O)Nc1cccc(-c2cn3cccnc3n2)c1`, for which the inhibition is 26.2% (active).
The figure for `Cc1ccccc1N=CC1=C(O)c2ccccc2C1=O` is 4.59% (inactive); for `CC(C)COc1ccc(C(=O)OCCN2CCOCC2)cc1` it is 0.38% (inactive).
The figure for `O=C(NCc1ccccc1)c1onc(CSc2ccccn2)c1C(=O)NCc1ccccc1` is 4.51% (inactive); for `CC(=O)C1=C(O)C(=O)N(C2CCCCC2)C1c1ccccc1` (stereo not given) it is 10.2% (inactive); for `COc1ccc(NC(=O)C2C3C=CC(C3)C2C(=O)NCc2ccco2)cc1` (stereo not given) it is 4.82% (inactive).
Regarding `O=C(CSc1nc2ccccc2o1)Nc1cc(C(F)(F)F)ccc1N1CCOCC1`, the inhibition is 8.71% (inactive).
The figure for `O=C(N/N=C\c1cccnc1)C1c2ccccc2Oc2ccccc21` is 3.5% (inactive); for `O=C(O)c1ccc2c(c1)C1C=CCC1C(c1ccncc1)N2` (stereo not given) it is 9.23% (inactive); for `CCOc1ccc(S(=O)(=O)Nc2cc(Cl)ccc2O)cc1` it is 24.5% (active).
`COC(=O)c1cc(Br)c(N)cc1OC`: the inhibition was -6.6% (inactive).
The figure for `COC(=O)CSc1ncnc2scc(-c3ccccc3)c12` is 8.48% (inactive).
With `Cc1ccn2c(NCc3ccc4c(c3)OCO4)c(-c3ccc(O)cc3)nc2c1`, the inhibition is 3.37% (inactive).
The figure for `C=CCn1c(CCNC(=O)c2ccccc2F)nnc1SCC(=O)Nc1nc(C)cs1` is -1.07% (inactive); for `OC(c1cccs1)c1nccc2ccccc12` (stereo not given) it is -3.89% (inactive); for `CN(C)c1ccc(NC(=O)CSc2nc(N)c(C(=O)Nc3ccc(N(C)C)cc3)s2)cc1` it is -0.46% (inactive).
The figure for `Cc1cccc(C)c1OCC(=O)NCc1nnc(SCC(=O)NC2CCCCC2)n1C` is 3.03% (inactive); for `O=C1c2ccccc2NC2(CCCC2)N1NS(=O)(=O)c1ccccc1` it is 7.28% (inactive).
Under `CC(C)N(C)C1CCN(C(=O)Nc2ccc(Cl)cc2)CC1` stands 3.02% (inactive); under `O=C(Nc1ccccc1Oc1ccccc1)c1cccc([N+](=O)[O-])c1`, 6.7% (inactive).
As to `CCCCCOc1ccccc1C(=O)NCCC(=O)O`, the inhibition is 0.09% (inactive).
Take `COc1cccc(CNC(=O)C2CCN(S(=O)(=O)c3cccs3)CC2)c1`: the inhibition is 10.2% (inactive).
Under `O=C(O)CC1=C(Nc2ccccc2)C(=O)N(c2ccccc2)C1c1ccc(F)cc1` (stereo not given) stands -3.54% (inactive); under `O=C(CSc1nc2ccccc2c(=O)n1-c1ccccc1)c1c[nH]c2ccccc12`, 1.41% (inactive).
Under `O=C1NC(=S)N/C1=C/c1cc([N+](=O)[O-])ccc1O` stands 27.2% (active); under `Cn1c(SCC(=O)N(Cc2ccccc2)C(C)(C)C)nc2ccccc21`, -3.33% (inactive).
Take `COc1ccc(C2C(C(=O)OCC(=O)Nc3ccc(C)cc3)CCC(=O)N2c2ccc(OC)cc2)cc1` (stereo not given): the inhibition was 23.9% (active).
On to `Cc1cnc(C(=O)Nc2ccccc2F)cn1`, for which the inhibition was 0.48% (inactive).
The figure for `Cc1cccc2c1Sc1ccccc1CC2=O` is 7.62% (inactive).
Take `COc1cc(C(=O)NCc2cn3ccccc3n2)cc(OC)c1OC`: the inhibition was 9.74% (inactive).
The figure for `CCNC(=O)COC(=O)C1CCC(=O)N(c2ccc(OC)cc2)C1c1ccc(OC)cc1` (stereo not given) is 12.7% (inactive); for `Cc1c(Cc2ccccc2)c(=O)oc2cc(OC(=O)c3ccccc3)ccc12` it is 1.43% (inactive); for `CCC(=O)Oc1oc(-c2ccccc2)nc1C=Nc1ccccc1OC` it is 24.3% (active).
The figure for `CC1=NNC(=O)C1Oc1ccccc1` (stereo not given) is 3.86% (inactive).
As to `CCN1C(=S)SC(=O)C1=C1C=C(C)N(CCO)C(C)=C1`, the inhibition is 26.2% (active).
